This is a sample that favours compounds with a hit; in the whole collection about 1.6% have one here.
Sa ugtP lethal: growth inhibition of S. aureus ugtP deletion strain. actives 0.54% (n = 330,000). growth inhibition, % (no concentration beside the values). S. aureus RN4220 ugtP deletion, OD600 growth, 16 h; in the data active = growth inhibition above about 68%;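 note: plate controls were untreated wells for no effect and antibiotic for full effect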
CCHFV vOTU inh: blocks the CCHF virus ovarian tumor domain protease. CCHFV vOTU protease, Pep-AMC fluorescence. actives 0.55% (n = 370,000). AID 651958. inhibition, % at 11.5 µM; in the data active = inhibition above about 30%; note: 0% = vehicle wells with enzyme and 100% = no enzyme wells
RN4220 kill: kills Staphylococcus aureus RN4220; S. aureus RN4220 growth, OD600, 16 h; inhibition, % (no concentration beside the values); actives 0.33% (n = 330,000); in the data active = inhibition above about 85%;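 note: plate controls were untreated cells for no effect and reference antibiotic for full effect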
PfHsp40 rescue: compounds rescuing yeast from Plasmodium falciparum HSP40 toxicity; AID 504582; actives 0.68% (n = 340,000); growth rescue, % at 12.5 µM; S. cerevisiae expressing PfHsp40, growth rescue, ATP luminescence; in the data active = growth rescue above about 28%, passing the limit was not always enough;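 note: yeast W303a lacking pdr1 and pdr3 grown in galactose medium; growth measured after three days at 30 °C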
BJeLR viability: BJeLR cell viability loss | BJeLR (HRASV12) viability, CellTiter-Glo ATP luminescence, 48 h | inhibition, % (test concentration not listed) | actives 0.17% (n = 300,000); in the data active = inhibition above about 50%
* marks the source's active call; other numbers are inactive results; nt = no result shown; + = active, no number.

SMILES	Sa ugtP lethal	CCHFV vOTU inh	RN4220 kill	PfHsp40 rescue	BJeLR viability
CC(=NNC(=O)Cc1ccc(Cl)cc1)c1ccccc1O	-5	nt	-7	nt	nt
Cc1ccc(NC(=O)c2nc[nH]c2C(=O)NC(C)c2ccccc2)cc1 (stereo not drawn)	-9	nt	-1	nt	nt
COc1ccc(NC(=O)Nc2nc3c(s2)CCCC3)cc1	-7	-6	5	56*	4
O=C(CN1CCCc2ccccc21)N/N=C/c1ccccc1	nt	-9	nt	0	-15
COc1cc(OC)c(C#N)c(S(=O)(=O)Cc2ccccc2)c1	5	2	10	64*	-1
c1ccc(Nc2ccc(Nc3ccccc3)cc2)cc1	-7	1	0	0	nt
COc1cccc(C=NNc2ncnc3scc(-c4ccccc4)c23)c1O	46	nt	11	nt	nt
CC(=O)Nc1cccc(-c2cc(-c3c(Cl)cccc3Cl)no2)c1	24	0	1	357*	1
CCCOc1ccc(C2C(=C(O)c3c(C)[nH]c(C(=O)OC)c3C)C(=O)C(=O)N2CCN(C)C)cc1 (stereo not drawn)	-5	nt	2	nt	nt
COc1ccc(/C=C/C(=O)c2c(O)n(CCC3=CCCCC3)c(=O)[nH]c2=O)cc1	92*	-15	89*	-2	-14
COc1cc(C=NN=C(N)c2nonc2N)cc(OC)c1O	-3	nt	-1	nt	nt
COc1ccccc1N1CCN(N=Cc2ccccc2)CC1	3	nt	2	nt	nt
CC[n+]1ccccc1/C=C1\Sc2ccc(C)cc2N1C	100*	12	27	2	19
Cc1ccc(S(=O)(=O)Nc2ccccc2C=Nc2nc3ccccc3n2C(C)C)cc1	3	nt	26	nt	nt
CC1CC(C)CN(C(=O)c2cccc(S(=O)(=O)Nc3cc(C(F)(F)F)ccc3Cl)c2)C1 (stereo not drawn)	27	29	12	225*	-2
O=C(COc1ccccc1[N+](=O)[O-])NN=Cc1ccc[nH]1	8	nt	3	nt	nt
COc1cccc(C=NNC(=O)c2csc(-n3nc(C)cc3C(F)(F)F)n2)c1	-5	nt	0	nt	nt
Cn1nc(C(F)(F)F)c(C=NOCc2c(Cl)cccc2Cl)c1Cl	93*	nt	4	nt	nt
COC(=O)[C@@H]1Cc2c([nH]c3ccccc23)C(C)(C)N1C(=O)CCl	10	4	1	0	91*
ON=Cc1cc(Br)ccc1OCc1cccc(F)c1	82*	nt	2	nt	nt
CCC(C)(C)c1ccc(OCCCC[n+]2ccccc2)c(C(C)(C)CC)c1	100*	19	101*	-1	nt
CCCc1cc(-n2ccnc2)n2c(nc3ccccc32)c1C#N	27	-6	7	-2	1
CCC(=O)/C=C1/Sc2ccccc2N1CC	-9	13	3	1	-11
CCc1cc(=S)n2c([nH]c3ccccc32)c1C#N	76	nt	74	-1	19
CCOC1OC(C(=O)N2CCCCCCC2)=CC(c2coc3ccccc3c2=O)C1CCCO (stereo not drawn)	2	nt	5	nt	nt
SMILES	Sa ugtP lethal	CCHFV vOTU inh	RN4220 kill	PfHsp40 rescue	BJeLR viability
COc1ccc(C(=O)CC(=O)C(=O)Nc2ccc(C)c(Cl)c2)cc1	97*	-9	78	-1	-2
COc1cccc(C=NNC(=S)Nc2cccnc2)c1	-1	nt	9	nt	nt
O=C(Nc1ccccc1)c1ccc(Br)c(S(=O)(=O)Nc2ccccn2)c1	-3	4	0	48*	0
CCC1=C(OC(=O)N(CC)CC)N2C(=O)OC(=NCCc3c[nH]c4ccccc34)[C@]2(Cc2ccccc2)C2C1=CCC1C(=O)N(CC)C(=O)C12 (stereo partly drawn)	3	nt	9	nt	nt
CCN(CC)c1ccc(C(=S)NC2CCCCC2)cc1	+	5	90	5	-2
COc1ccccc1NC(=O)c1cc2cc(Br)ccc2cc1O	100*	0	99*	0	-2
CCNC(=O)CN(c1ccc(Oc2ccccc2)cc1)S(=O)(=O)c1ccccc1	-2	-2	1	60*	5
O=C1CC(c2cccnc2)=NN1c1ccccc1	2	6	0	91*	-1
O=C(/C=C/c1ccccc1Cl)NCCc1ccc(F)cc1	-6	1	-4	39*	2
